Screening results: PubChem, several laboratories
RmlC RmlD mix: RmlC/RmlD inhibition, mixture screen | RmlC/RmlD coupled enzyme inhibition, 384-well mixture HTS | inhibition, % at 5.5 µM | actives 0.39% (n = 110,000) | AID 1532; in the data active = inhibition above about 30%, passing the limit was not always enough
YopH PTP inh: blocks Yersinia enterocolitica YopH tyrosine phosphatase. fluorescence Ex485/Em525. inhibition, % (no concentration beside the values). AID 898. actives 0.16% (n = 140,000); in the data active = inhibition above about 50%
RmlCD fluor art: RmlC/RmlD fluorescence artifact, counter-screen | shares compounds with RmlC RmlD mix | RmlC/RmlD assay fluorescence artifact counter-screen | calls only | actives 96% (n = 360) | AID 1696; call rule not given here;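 note: compound alone with no enzyme and no substrates present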
Each line names hits and unclear results; the compound was inactive in the other large screens (follow-up assays come after a bar, where shown). Shown are actives, neighbours in structure and some others; about 0.41% of the full set was active somewhere.

C=CCc1cccc2cc(C(=O)Nc3ccc(F)cc3)c(=O)oc12	none (no result: RmlC RmlD mix)
COc1cc(/C=N/NC(=O)c2cccnc2)ccc1OS(=O)(=O)c1cc(C)ccc1C	none (no result: RmlC RmlD mix)
CSc1ncc(CNc2cc([N+](=O)[O-])ccc2C)c(N)n1	none (no result: YopH PTP inh)
COc1cc2c(C#N)c(N3CCCC3)nc(N)c2c(N)n1	none (no result: YopH PTP inh)
Cc1cc([N+](=O)[O-])nn1Cc1ccc(C(=O)N/N=C/c2ccc(O)cc2O)cc1	none (no result: RmlC RmlD mix)
COc1ccc(-c2csc(NC(=O)c3ccc(OCC(=O)N4CCOCC4)c(OC)c3)n2)cc1OC	none (no result: RmlC RmlD mix)
CN1C(=O)N(C)C2(c3ccccc3)NC(=O)NC12c1ccccc1 (stereo not drawn)	none
COc1cc(NC(=O)c2cccs2)c(C(=O)OCC(=O)NCc2ccccc2)cc1OC	RmlC RmlD mix 45.0 | RmlCD fluor art active
[O-]/[N+](=C/c1ccc(F)cc1)c1ccccc1	YopH PTP inh 53
CCc1ccc(S(=O)(=O)/N=C2/C=C(Sc3ncn[nH]3)C(=O)c3ccccc32)cc1	YopH PTP inh 92.7 (no result: RmlC RmlD mix)
CCn1c(COc2ccc(C)cc2)nnc1SCC(=O)NNC(=O)c1ccc(OC)cc1	none (no result: RmlC RmlD mix)
O=C(Nc1cccc(-c2cn3cccnc3n2)c1)c1ccco1	none
CC(=C/C(=O)O)/C=C/c1ccc([N+](=O)[O-])cc1	none (no result: RmlC RmlD mix)
CCOc1cc(C(=S)N2CCOCC2)ccc1OC	none
CCc1c(C)c2cc(Cl)c(O)c(CN3CCCCC3)c2oc1=O	none
Cc1ccc(-c2cn3cccnc3n2)cc1NC(=O)c1ccc(Br)o1	RmlC RmlD mix 69.7 | RmlCD fluor art active
O=C(NC(=S)N1CCN(C(c2ccccc2)c2ccccc2)CC1)c1ccc(S(=O)(=O)N2CCOCC2)cc1	none (no result: RmlC RmlD mix)
CCOC(=O)/C(N=Nc1ccc(F)cc1)=C(/O)c1ccc([N+](=O)[O-])cc1	YopH PTP inh 62 (no result: RmlC RmlD mix)
CCn1c(COc2ccc(C)cc2)nnc1SCc1nc2ccccc2[nH]1	none
O=C(CN1CCOCC1)Nc1ccccc1Sc1ccc(Cl)cc1	none (no result: RmlC RmlD mix)
N=c1c(C(=O)NC2CCCC2)cc2c(=O)n3ccccc3nc2n1CCN1CCOCC1	none
CN1c2ccccc2N(C)C1(C)c1ccccc1	YopH PTP inh 85.2 (no result: RmlC RmlD mix)
CC(=O)N1C(=O)/C(=C2\SC(=S)N(c3c(C)n(C)n(-c4ccccc4)c3=O)C2=O)c2ccccc21	YopH PTP inh 99 (no result: RmlC RmlD mix)
CCOCC(=O)Nc1ccc(-c2cn3cccnc3n2)cc1	RmlC RmlD mix 105.9 | RmlCD fluor art active
CCOC(=O)N1CCN(c2cc(NCCC(=O)O)c3c4c(onc24)-c2ccccc2C3=O)CC1	YopH PTP inh 87.3 (no result: RmlC RmlD mix)
COc1cc(NC(=O)c2cccs2)c(C(=O)OCC(=O)NC(C)c2ccccc2)cc1OC (stereo not drawn)	none
CC(=O)[C@@H]1[C@@H]2C(=O)N(Cc3ccccc3)C(=O)[C@@H]2C2c3ccccc3C=CN21 (stereo partly drawn)	none
C=CCc1cccc2cc(C(=O)Nc3ccc(S(=O)(=O)Nc4nnc(CC)s4)cc3)c(=O)oc12	YopH PTP inh 75 (no result: RmlC RmlD mix)
COc1ccc(-c2cn3cccnc3n2)cc1NC(=O)c1ccc(Br)o1	none
O=C(NC1CC1)C1CCN(c2ncnc3c2sc2cccc(F)c23)CC1	none
Nc1ccc(C(=O)OCC(=O)Nc2cc([N+](=O)[O-])ccc2F)cc1	none (no result: RmlC RmlD mix)
Cc1ccc(S(=O)(=O)/N=C2/C=C(C3C(=O)CC(C)(C)CC3=O)C(=O)c3ccccc32)cc1	none
Cc1ccc(C(c2sc3nc(C)nn3c2O)N2CCOCC2)cc1 (stereo not drawn)	YopH PTP inh 64
CN1CCc2c(sc3c2C(=O)NC(c2ccco2)N3)C1 (stereo not drawn)	none
Cc1ccc(CSCCNC(=O)CN2C(=O)c3ccccc3S2(=O)=O)cc1	YopH PTP inh 56
O=C(Nc1cccc(-c2cn3cccnc3n2)c1)c1ccc(Br)o1	RmlC RmlD mix 54.6 | RmlCD fluor art active
CN(C)S(=O)(=O)c1ccc(S(=O)(=O)Nc2ccc3c(c2)oc2ccccc23)cc1	none
O=c1cc(CNc2ccc(Br)cc2)nc2sccn12	none (no result: RmlC RmlD mix)
CC(=O)NC1=C(N(C)C2CCS(=O)(=O)C2)C(=O)c2ccccc2C1=O (stereo not drawn)	YopH PTP inh 74 (no result: RmlC RmlD mix)
S=c1[nH]nc(-c2ccco2)n1/N=C/C=C/c1ccccc1	none (no result: RmlC RmlD mix)
COc1ccccc1-c1c(C)oc2cc(OC(=O)c3ccco3)ccc2c1=O	RmlC RmlD mix 32
CC1(C)CC(=NOC(=O)c2ccccc2)CC(C)(C)N1O	none (no result: RmlC RmlD mix)
COc1ccc2nc3ccccc3nc2c1	none (no result: YopH PTP inh)
CCOC(=O)C1=C(C)N[C@@]2(O)c3ccccc3C(=O)[C@@]12O	none
Cc1cc(=O)oc2cc(NS(=O)(=O)c3ccccc3)ccc12	none (no result: RmlC RmlD mix, YopH PTP inh) | RmlCD fluor art active
Cc1nnc(N/N=C/c2cccc(OCc3ccc(Cl)c(Cl)c3)c2)n1N	none (no result: RmlC RmlD mix)
CC(/C=N\Nc1nnc2c(n1)[nH]c1c(C)cccc12)=C\c1ccco1	none
Cc1c(N2C(=O)/C(=C3/C(=O)N(C)c4ccccc43)SC2=S)c(=O)n(-c2ccccc2)n1C	none
CCOc1ccccc1Oc1c(C)oc2cc(OC(=O)c3ccco3)ccc2c1=O	none
CSc1nsc(/C=C/Nc2ccc(Cl)cc2)c1C#N	YopH PTP inh 55.5
O=C(NCNC(=O)c1ccccc1)c1ccccc1	none
Cc1cc(C(=O)OCCO)c(C#N)c(N)n1	RmlC RmlD mix 45.6 | RmlCD fluor art active
CCOC(=O)c1c(NC(=O)c2nn(CC)cc2Br)c(C#N)nn1-c1ccccc1	YopH PTP inh 52
COC(=O)c1cc(Cl)c(NC(=O)/C=C/c2ccc(Cl)cc2Cl)cc1OC	RmlC RmlD mix 62.4 | RmlCD fluor art active
CNC(=O)c1cc2cc(OC)ccc2oc1=O	none
CCc1cc(=O)oc2c(CN3CCCC3)c(O)c(Cl)cc12	RmlC RmlD mix 90
CC(=O)NCCn1c(SCc2ccc(C)cc2C)nc2ccccc2c1=O	none
CCOC(=O)C(CC)/C(C)=N/NC(=O)c1ccc([N+](=O)[O-])cc1 (stereo not drawn)	none
Cc1ccc(NC(=O)OCCN2CCN(Cc3ccccc3)CCC2=O)cc1	none
COC(=O)c1cc(C)nc(N)c1C#N	none
CCOC(=O)c1ccc(NS(=O)(=O)c2cc(-c3nnnn3C(C)C)ccc2OC)cc1	YopH PTP inh 61.6
CCOC(=O)c1ccc(-c2ccc(CO)o2)cc1	RmlC RmlD mix 62.4 | RmlCD fluor art active
COc1ccc(C(CC(=O)c2ccc(C)cc2)C(C#N)C#N)cc1OC (stereo not drawn)	none (no result: RmlC RmlD mix)
O=C(Cn1nc(C(F)(F)F)c2c1CCC2)N1CCN(c2ccccc2)CC1	none
CCN1C(=C2C(=O)c3ccccc3C2=O)C=Cc2ccccc21	none
COc1ccc(N2CCN(Cc3cc(=O)oc4cc(-c5ccccc5)c(O)cc34)CC2)cc1	none
COC(=O)c1ccccc1NC(=S)N(Cc1ccc2c(c1)OCO2)Cc1cc2cc(OC)ccc2[nH]c1=O	none (no result: RmlC RmlD mix)
O=C1C=C(NCCN2CCOCC2)C(=O)c2cnccc21	YopH PTP inh 101
C=C(C(=O)O)C1CCC2(C)CCCC(C)(O)C2C1 (stereo not drawn)	none (no result: YopH PTP inh)
CC1CCc2nc(NC(=O)Nc3ccc4c(c3)OCO4)sc2C1 (stereo not drawn)	none (no result: RmlC RmlD mix)
c1ccc2c(-c3nc(C4CCCCC4)no3)cc(-c3ccncc3)nc2c1	none
CN(C)c1cccc(C(=O)OCC(=O)Nc2nccs2)c1	none (no result: RmlC RmlD mix)
COC(=O)CSc1nnc(CNC(=O)c2ccccc2OC)n1C	none
CCN1c2ccccc2N(C)C1(C)c1ccccc1 (stereo not drawn)	YopH PTP inh 92.2 (no result: RmlC RmlD mix)
CCOC(=O)c1c(C)nc2sc(C(=O)Nc3ccccc3)c(N)c2c1-c1ccc(OC)cc1	none
CC(C)Oc1cccc(C(=O)NC(=S)NCc2cccnc2)c1	none (no result: RmlC RmlD mix)
